Test results: PubChem BioAssay (NCI)
The panel holds about 83,000 compounds, 20% with a hit somewhere; the sample as a whole holds those more often.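 Assay: single dose, 48 h. Readout: percent growth (0 = no net growth; negative = cell death). Active: <10.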 The source made the active and inactive calls.

system: HCT-15 colon; test: NCI-60 one-dose screen, 48 h (100 = growth as untreated, 0 = no growth, -100 = all killed); settings: 10 µM unless noted
Experimental: Growth inhibition of the HCT-15 human tumor cell line is measured as a screen for anti-cancer activity. Cells are grown in 96 well plates and exposed to the test compound for 48 hours. Compounds are tested at a single concentration, which is 10^-5 M for most compounds. The reported endpoint is percent growth (GI% or GIPRCNT), where numbers from 0 - 100% represent growth inhibition, and numbers from -100% - 0 represent cell death. For example, a value of 40 represents 60% growth inhibition. A value of 0 means no net growth occurred over the course of the experiment. A value of -40 indicates 40% of cells at the beginning of the experiment died by the end of the experiment. A value of -100 means all cells are dead at the end of the experiment.
NCI-60 Human Tumor Cell Lines Screen was performed using the standard one-dose NCI protocol, which is described in more detail at https://dtp.cancer.gov/discovery_development/nci-60/default.htm.
Compounds with GIPRCNT values below 10 were considered active. Activity score was based on GIPRCNT using the following formula: […]
Score is 0 for GIPRCNT values of 100 or above, 50 for GIPRCNT values of 0, and 100 for GIPRCNT values of -100.

Structure (SMILES)	growth
Cc1cnc([C@]23CC[C@@H](C)[C@H](C)[C@H]2C2=CC[C@@H]4[C@@]5(C)Cc6c([nH]c7ccccc67)C(C)(C)[C@@H]5CC[C@@]4(C)[C@]2(C)CC3)o1	66.8% [100 µM] (inactive)
CC(C)C1=NOC(=O)C1=Cc1cn(-c2ccccc2)nc1-c1cccc([N+](=O)[O-])c1	60.4% (inactive)
COc1ncc(-c2ccc3nc(N)n(-c4ccccc4C(F)(F)F)c(=O)c3c2)cc1S(=O)(=O)Nc1ccc(F)cc1F	29.4% (inactive)
Cc1ccc(Cn2c(O)c(N=NC(=O)c3ccc(S(N)(=O)=O)cc3)c3ccccc32)cc1	106% (inactive)
COc1ccc2c(c1)C(C)Cc1c(ncnc1-n1cnc3ccccc31)N2C (stereo not given)	16.1% (inactive)
Cc1cccc([N+](=O)[O-])c1I	113% (inactive)
COc1cc2c(cc1OCCCN1CCN(CCCOc3cc4c(cc3OC)C(=O)N3C[C@H](F)C[C@H]3C=N4)CC1)N=C[C@@H]1C[C@@H](F)CN1C2=O	56.6% (inactive)
Nc1ccc(NC(=O)c2ccccc2)c2c1C(=O)c1ccccc1C2=O	99% (inactive)
O=C1C(Cl)=C(Nc2ccc3cn[nH]c3c2)C(=O)c2ccccc21	-84.1% (active)
COc1ccc(C(=O)c2nccc3cc(OC)c(OC)cc23)cc1OC	96.7% (inactive)
N#CC1C(=O)NC(c2ccccc2[N+](=O)[O-])c2sc3c(F)cccc3c21 (stereo not given)	87.8% (inactive)
CCCC[C@@H](C=O)NC(=O)[C@H](CC(C)C)NC(=O)[C@H](CC(C)C)NC(=O)OCc1ccccc1	8.85% (active)
O=C(N/N=C/c1ccc([N+](=O)[O-])cc1)c1ccc(Br)o1	94.5% (inactive)
COc1ccc(-c2ccc(NNC(=O)c3ccc(F)cc3)nn2)cc1OC	64.1% (inactive)
Nc1nc(Cl)c2ncn(Cc3cc4c(cc3I)OCO4)c2n1	25.1% (inactive)
N/C(=N\c1nc2ccccc2[nH]1)NC(=O)Cc1cccc2ccccc12	71.7% (inactive)
CCCCCCCCCCCCCCCCCCNC(=S)N/N=C/c1ccc(OC)c(OC)c1	88.4% (inactive)
CC(C)C1=NOC(=O)C1=Cc1cn(-c2ccccc2)nc1-c1ccc(Cl)cc1	64.9% (inactive)
CCCSc1nc(N)nc2nc[nH]c12	104% (inactive)
CC(C)OC(=O)Nc1cc(F)ccc1F	105% (inactive)

Structure (SMILES)	growth
O=C(NCCCNC(=O)OCc1ccc2c(Br)cc(Br)c(O)c2n1)OCc1ccc2c(Br)cc(Br)c(O)c2n1	-34.4% (active)
O=C(COc1cccc(/C=C2\Oc3ccccc3C2=O)c1)c1ccc([N+](=O)[O-])cc1	94.2% (inactive)
C[N+](C)(C)c1ncnc2[n-]cnc12	104% (inactive)
C=C(C)[C@@H]1CC[C@]2(C(=O)NCCNCCNCCN)CC[C@]3(C)[C@H](CC[C@@H]4[C@@]5(C)CC[C@H](O)C(C)(C)[C@@H]5CC[C@]43C)[C@@H]12	-24.8% [100 µM] (active)
COc1ccc(NC(=S)NNc2ccc(-c3ccc(OC)c(OC)c3)nn2)cc1	107% (inactive)
COc1ccc2nc3cc(Cl)ccc3c(Nc3ccc(O)c(CN4CCCC4)c3)c2c1	0.129% (active)
COc1cc2c(cc1OC(C)=O)C(=O)CCCC2	83% (inactive)
C=C(C)[C@@H]1CC[C@]2(COCCC#N)CC[C@]3(C)[C@H](CC[C@@H]4[C@@](C)(CCCNCCC#N)[C@H](C(=C)C)CC[C@]43C)[C@@H]12	35.7% [100 µM] (inactive)
CS(=O)(=O)c1cccnn1	108% (inactive)
O=C1NC(=O)C(Cc2ccccc2)(Cc2ccccc2)N1	102% (inactive)
COc1ccc2c(c1)C(C)Cc1c(Cl)ncnc1N2C (stereo not given)	4.94% (active)
Nc1cccc2c1C(=O)c1cccc(NC(=O)c3ccccc3)c1C2=O	28.6% (inactive)
C=C(C)[C@@H]1CC[C@]2(C)[C@H](C(=O)C=C3[C@@H]4C[C@](C)(C(=O)N5CCN(C)CC5)CC[C@]4(C)CC[C@]32C)[C@@]1(C)CCC#N	-88.2% [100 µM] (active)
CC(C)CCNCC(C)(C)O	99.1% (inactive)
CCCCCCSc1ncnc2nc[nH]c12	90.8% (inactive)
CCOc1cccc2c(NC(C)CCCN(CC)CC)c(C)cnc12 (stereo not given)	99.1% (inactive)
[2H]C1([2H])CCN(C(=O)C2CC2)c2cc(NS(=O)(=O)c3ccc(-c4cccc(C(N)=O)c4)cc3)ccc21	90.7% (inactive)
C#C[C@]1(O)CC[C@H]2[C@@H]3CC=C4c5nc(Nc6ccccc6[N+](=O)[O-])sc5CC[C@]4(C)[C@H]3CC[C@@]21C	35.3% (inactive)
COc1cc2c(c(Br)c1N)-c1cc(Br)c(N)cc1C2=O	81.3% (inactive)
COc1ccc(N(c2nc(-c3ccc([N+](=O)[O-])cc3)cs2)C(C)C)cc1	88% (inactive)
